Experimental data published in PubChem BioAssay AID1851 (National Center for Advancing Translational Sciences (NCATS), 2009).
Where “and” joins values, the source holds several entries; their conditions need not be identical. Equal entries are not always repeated. Screen size: about 16,000 compounds; about 5,800 (36%) were called active. About 23% were inconclusive and are not listed. Calls come from the whole dose curve; as a rule, active = well fitted curve in the direction sought with a large enough effect; inconclusive = small, poorly fitted or top-dose-only effect, or effect the other way; inactive = no such curve, though single readings can be large or run the other way. Some of the results follow. The source holds several records for some structures; these can differ, active in one and inactive in another.

target: Cytochrome P450 2C19 (Homo sapiens) (UniProt P33261); assay: Cytochrome panel assay with activity outcomes; settings: recombinant CYP, pro-luciferin dealkylation, luminescence, p450-cyp2c19; series mostly up to 57.1 µM
% is set by controls: 0 for no effect and ±100 for the full control effect.

Sequence of Cytochrome P450 2C19 (Homo sapiens) (P33261 whole entry, looked up): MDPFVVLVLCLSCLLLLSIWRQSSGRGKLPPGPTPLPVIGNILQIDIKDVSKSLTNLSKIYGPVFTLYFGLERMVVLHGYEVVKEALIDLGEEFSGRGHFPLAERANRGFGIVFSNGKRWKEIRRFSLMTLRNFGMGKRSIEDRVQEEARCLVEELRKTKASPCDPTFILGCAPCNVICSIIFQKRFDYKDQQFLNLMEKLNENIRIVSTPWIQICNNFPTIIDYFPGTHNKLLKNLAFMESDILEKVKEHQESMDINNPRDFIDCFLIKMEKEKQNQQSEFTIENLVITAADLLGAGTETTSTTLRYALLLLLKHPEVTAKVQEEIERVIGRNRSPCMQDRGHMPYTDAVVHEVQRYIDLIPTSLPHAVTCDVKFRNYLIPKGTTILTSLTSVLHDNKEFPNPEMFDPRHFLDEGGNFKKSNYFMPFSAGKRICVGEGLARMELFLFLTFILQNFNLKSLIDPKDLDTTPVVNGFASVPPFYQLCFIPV

Row | SMILES | AC50 | activity, negative = inhibition
1 | N#Cc1c(-c2ccc(Cl)cc2)nc2n(c1=O)CCCS2 | 7.94 µM (active) | –
2 | COCCNC(=O)CSc1ncnc2sccc12 | inactive | –
3 | COc1ccc(-n2c(C)n[nH]c2=O)cc1OC | inactive | –
4 | CC(=O)OC[C@H]1O[C@@H](O/N=C(\C)CCN2CCCc3nc(C)c(C)cc32)[C@H](OC(C)=O)[C@@H](OC(C)=O)[C@H]1OC(C)=O | – | -24.1% [at 11.4 µM] (inactive)
5 | COc1cccc(C(=O)N2N=C(c3cccc(OC)c3)CC2(O)C(F)(F)F)c1 (stereo not given) | 0.794 µM (active) | –
6 | Cc1ccccc1C(=O)N/N=C/c1ccncc1 | 39.8 µM (active) | –
7 | CC(C)CN1CC[C@@]2(CCCN(C(=O)c3csnn3)C2)C1 | inactive | –
8 | COc1ccc(NC(=O)CSc2nnc(Cc3cccn3C)n2CCc2ccccc2)c(OC)c1 | 3.16 µM (active) | –
9 | CC(C)(C)NC[C@H](O)COc1cccc2[nH]c(=O)[nH]c12 | inactive | –
10 | CCN1CCc2nc(NC(=O)c3ccc4c(c3)OCCO4)sc2C1 | 15.8 µM (active) | –
11 | Cc1ccnc(NS(=O)(=O)c2ccc(N)cc2)n1 | inactive | –
12 | CC1CC(C)CN(C(=O)CNS(=O)(=O)c2ccc(Br)s2)C1 (stereo not given) | 4.47 µM (active) | –
13 | CSc1n[nH]c(-c2sccc2OCc2ccc(C)cc2)n1 | 1.12 µM (active) | –
14 | Cc1ccc2nc(/C(C#N)=C\c3ccc(OC(=O)c4cccs4)cc3)[nH]c2c1 | 2.24 µM (active) | –
15 | CC(=O)c1ccc(NC(=O)C(Cc2ccccc2)NC(=O)c2ccco2)cc1 (stereo not given) | 15.8 µM (active) | –
16 | Cc1ccc2c(c1)NCC(C(=O)NC1CCCCC1)O2 (stereo not given) | 3.55 µM (active) | –
17 | C[C@@H](N1CCOCC1)[C@@](O)(c1ccccc1)c1ccccn1 | – | 5.67% [at 11.4 µM] (inactive)
18 | Cc1ccn2cc(CSc3ccccc3N)nc2c1 | 2.51 µM (active) | –
19 | COC(=O)c1cc(NS(=O)(=O)c2ccc(N3CCCCCC3)c([N+](=O)[O-])c2)cc(C(=O)OC)c1 | 5.62 µM (active) | –
20 | O=C(Nc1ccc(Cl)cc1)OCc1cc(-c2ccccc2Cl)on1 | 0.316 µM (active) | –
21 | COc1ccc(CCN2C(=O)C(O)=C(C(=O)c3ccco3)C2c2cccs2)cc1OC (stereo not given) | inactive | –
22 | COC(=O)CNC(=O)CCCCC(=O)NCC(=O)OC | inactive | –
23 | Cc1noc(C)c1C(=O)N1CCC[C@@]2(CCN(c3ncccn3)C2)C1 | inactive | –
24 | Nc1nc2c(nc(Br)n2[C@@H]2O[C@H]3COP(=O)(O)O[C@H]3[C@@H]2O)c(=O)[nH]1 | inactive | –

Row | SMILES | AC50 | activity, negative = inhibition
25 | O=C(SCc1cccc2ccccc12)c1ccc(Cl)cc1 | 1.58 µM (active) | –
26 | CN(C)C(=O)CN(c1ccc2c(c1)OCO2)S(C)(=O)=O | inactive | –
27 | O=C(c1ccco1)N1CCC2(CCCN(Cc3ccncc3)C2)CC1 | 10 µM (active) | –
28 | O=C(c1cnccn1)N1CCC[C@@]2(CCN(C(c3ccccc3)c3ccccc3)C2)C1 | inactive | –
29 | Cc1cccc(CNc2ncnc3ccc(-c4cccc(C#N)c4)cc23)c1 | inactive | –
30 | Cc1cccc(NC(=O)CCS(=O)(=O)c2cccc3nsnc23)c1C | 14.1 µM (active) | –
31 | O=S(=O)(c1ccc(F)cc1)N1CC2CCCN2c2ccc(C(F)(F)F)cc21 (stereo not given) | 2.24 µM (active) | –
32 | Clc1ccc(CSCCc2ccncc2)cc1Cl | 0.1 µM (active) | –
33 | O=C(Cn1cc(C(=O)c2ccco2)c2ccccc21)NCc1ccco1 | 2.24 µM (active) | –
34 | C[N+]1(C)CCC(OC(=O)C(c2ccccc2)c2ccccc2)CC1 | inactive | –
35 | CSc1nc2c(c(=O)[nH]1)C(c1ccncc1)C(C(=O)OC(C)C)=C(C)N2 (stereo not given) | 1.12 µM (active) | –
36 | C[C@@H](C(=O)O)c1ccc(-c2ccccc2)c(F)c1 | inactive and 631 nM (active) | –
37 | O=C(c1cccs1)n1nc(-c2ccc(Cl)cc2)nc1NCc1ccco1 | 14.1 µM (active) | –
38 | C[C@@H](C(=O)Nc1ccc2ccccc2c1)[C@H]1C[C@]1(C)[C@H](NS(=O)(=O)c1ccc(-c2ccccc2)cc1)c1ccccc1 | inactive | –
39 | O=S(=O)(O)c1cc(O)c2c(O)c(N=Nc3cccc4ccccc34)c(S(=O)(=O)O)cc2c1 | – | -44.3% [at 11.4 µM] (inactive)
40 | COc1ccc(-c2nc3cnc(N4CCNCC4)nc3n(C3CC3)c2=O)cc1 | inactive | –
41 | CCC(C)(C)n1nnnc1C(c1ccc(C)cc1)N1CCC(C)CC1 (stereo not given) | 14.1 µM (active) | –
42 | NC(=O)c1cc[n+](CC2=C(C(=O)[O-])N3C(=O)[C@@H](NC(=O)Cc4cccs4)[C@@H]3SC2)cc1 | inactive | –
43 | COC(=O)[C@@H]1O[C@@H](c2c(OC)c(OC)c(C)c(OC)c2OC)[C@H](C)[C@@H](O)[C@@H]1C | – | -37.9% [at 11.4 µM] (inactive)
44 | c1ccc(C(c2ccccc2)N2CCCC3(CCNCC3)C2)cc1 | inactive | –
45 | CC(C)C(O)(C#CCN1CCCC1)c1ccccc1 (stereo not given) | 10 µM (active) | –
46 | COc1ccc(CN(CCN(C)C)c2ccccn2)cc1 | inactive | –
47 | CCNC(=O)NC(=O)CSc1nc2ccccc2n1CC(C)C | 5.62 µM (active) | –
48 | Cc1cc(C)c(-c2cc([C@H](C)O/N=C3/[C@H]4OC4[C@@H](O)[C@H]4[C@H]3CCn3c(=O)n(-c5ccccc5)c(=O)n34)on2)c(C)c1 (stereo not given in full) | – | -40% [at 11.4 µM] (inactive)

Row | SMILES | AC50 | activity, negative = inhibition
49 | C=C(C)COc1ccc(-c2n[nH]c(C)c2-c2ccc(OC)cc2)c(O)c1 | 2.24 µM (active) | –
50 | Cc1noc(C)c1C(=O)N1CCC[C@@]2(CCN(Cc3nccs3)C2)C1 | inactive | –
51 | COc1ccc(CNc2ccnc(-c3ccc4c(c3)OCO4)n2)c(OC)c1 | 2.51 µM (active) | –
52 | NC(N)=[N+]1CCc2ccccc2C1 | inactive | –
53 | CCCC(CCC)C(=O)NNc1cc(=O)c2c(=O)n(C)c(=O)n(C)c2[nH]1 | inactive | –
54 | Clc1ccc2c(c1)C(N1CCNCC1)=Nc1ccccc1O2 | inactive | –
55 | CCC/C=C(\CCC)C(NC(=O)Cc1ccccc1)c1ccc(C(=O)OC)cc1 (stereo not given) | 2.51 µM (active) | –
56 | Cc1ccc(OCc2ccc(C(=O)Nc3nccs3)o2)cc1C | 2.51 µM (active) | –
57 | Cc1ccc(-n2nnnc2Sc2nc([N+](=O)[O-])nn2C)cc1C | 3.98 µM (active) | –
58 | COc1cc(C(=O)NCCC(C)C)c([N+](=O)[O-])cc1OC | inactive | –
59 | O=C(Nc1nnc(C2CC2)s1)c1ccncc1 | 17.8 µM (active) | –
60 | Cn1c(=O)c(-c2cccc(C#N)c2)nc2cnc(Oc3ccccc3)nc21 | inactive | –
61 | COc1ccc(-n2c(=O)c(-c3cc(F)cc(F)c3)nc3cnc(N4CCOCC4)nc32)cc1 | inactive | –
62 | CCCC[S@@](=N)(=O)CC[C@@H](N)C(=O)O | inactive | –
63 | COC(=O)Cn1c(=O)c2c(nc(Br)n2Cc2ccccc2Cl)n(C)c1=O | 0.891 µM (active) | –
64 | NC1CCN(c2cccc(Cl)n2)CC1 | inactive | –
65 | NS(=O)(=O)c1cccc2c1c([N+](=O)[O-])cc1nc(O)c(O)nc12 | inactive | –
66 | C[C@@H]1CC[C@H]2C(=O)N3[C@@H](CC[C@@H](C)[C@@H]3c3ccc(Br)cc3)C(=O)N2[C@@H]1c1ccc(Br)cc1 | – | -27.6% [at 11.4 µM] (inactive)
67 | O=C1CC(c2ccc3c(c2)OCO3)Sc2nc3ccccc3n21 (stereo not given) | 2 µM (active) | –
68 | CO[C@@H]1/C=C\O[C@@]2(C)Oc3c(C)c(O)c4c(c3C2=O)C(=N[C@H]2CC[C@H](O)O[C@@H]2C)C=C(NC(=O)/C(C)=C\C(=O)[C@@H]2C[C@@H]2[C@@H](O)[C@H](C)[C@@H](O)[C@H](C)[C@H](OC(C)=O)[C@@H]1C)C4=O | 2.51 µM (active) | –
69 | CCCC[C@@H]1C[C@H]1C(NC(=O)c1ccco1)c1ccc(Cl)cc1 (stereo not given in full) | 0.316 µM (active) | –
70 | COc1ccc(S(=O)(=O)N(CC(=O)N2CCCC2)Cc2ccccc2)cc1 | 5.62 µM (active) | –
71 | CCOC(=O)CCN1C(=O)[C@H]2[C@H]3[C@H](O)[C@H](O)C/C(=N/OC[C@@H](O)COCc4ccco4)[C@H]3CC[C@@H]2C1=O | – | 34% [at 11.4 µM] (inactive)
72 | Cc1ccc(OCC(=O)Nc2ccccc2-c2ccccc2)cc1 | 3.55 µM (active) | –

Row | SMILES | AC50 | activity, negative = inhibition
73 | Nc1nc2c(nc(Br)n2[C@@H]2O[C@H]3COP(=O)(O)O[C@@H]3[C@H]2O)c(=O)[nH]1 | inactive | –
74 | COc1ccc(C(C(=O)NC2CCCCC2)N(C(=O)Cc2c[nH]c3ccccc23)c2ccc(NC(C)=O)cc2)cc1OC (stereo not given) | 10 µM (active) | –
75 | CNc1nc(-c2cccc(NS(C)(=O)=O)c2)nc2ccccc12 | inactive | –
76 | CN1CCN(c2ccncc2S(=O)(=O)N2CCN(C)CC2)CC1 | – | 15.7% [at 11.4 µM] (inactive)
77 | CC(C)(CNC(=O)c1ccc([N+](=O)[O-])c(Cl)c1)CNC(=O)c1ccc([N+](=O)[O-])c(Cl)c1 | 2.24 µM (active) | –
78 | Cn1c(=S)c2[nH]c(SCCN3C(=O)c4ccccc4C3=O)nc2n(C)c1=O | – | 17.2% [at 11.4 µM] (inactive)
79 | Cc1nc2cnc(N3CCOCC3)nc2n(C)c1=O | inactive | –
80 | CC(=O)O[C@]1(C(C)=O)CC[C@@H]2[C@@H]3C=C(Cl)C4=CC(=O)[C@H]5C[C@@H]5[C@]4(C)[C@H]3CC[C@]21C | inactive | –
81 | CC(=O)OCC1=C(C(=O)O)N2C(=O)[C@@H](NC(=O)CSc3ccncc3)[C@@H]2SC1 | inactive | –
82 | Cc1ccc(C)n1CCN1CCN(CC(=O)Nc2cc(C(F)(F)F)ccc2Cl)CC1 | 10 µM (active) | –
83 | O=C(CSc1ccccn1)Nc1nc2ccc(Br)cc2s1 | 2 µM (active) | –
84 | CN(C)c1ccc(-c2cc(N(C)Cc3ccco3)ncn2)cc1 | 10 µM (active) | –
85 | CCS(=O)(=O)N1CCN(c2c(Cl)cccc2[N+](=O)[O-])CC1 | 10 µM (active) | –
86 | CC(C)Oc1ccc(CNC(=O)CC(c2ccccc2)c2cc(Cl)ccc2O)cc1 (stereo not given) | 1.78 µM (active) | –
87 | Cc1ccc(-n2c(-c3ccccc3)cc(=O)nc2C)cc1 | inactive | –
88 | CCOC(=O)c1c(C)oc2c1cc(O)c1ccccc12 | 3.55 µM (active) | –
89 | C[C@H](O/N=C1/[C@H]2O[C@@H]2[C@@H](O)[C@H]2[C@H]1CCn1c(=O)n(-c3ccccc3)c(=O)n12)c1cn([C@H](CO)Cc2ccccc2)nn1 | – | 20% [at 11.4 µM] (inactive) and 36.7% [at 11.4 µM] (inactive)
90 | O=C1N=C(N2CCC(Cc3ccccc3)CC2)S/C1=C/c1cn[nH]c1-c1ccccc1 | 3.55 µM (active) | –
91 | COc1ccccc1NCc1nnc(SCC(=O)N/N=C/c2ccco2)n1-c1ccc(Cl)cc1Cl | 4.47 µM (active) | –
92 | Cc1ccc(OC(=O)c2ccc(N3CCOCC3)c([N+](=O)[O-])c2)cc1 | 20 µM (active) | –
93 | CCOC(=O)C1CCCN(C(=O)c2sc3nc(-c4ccc(OC)cc4)cn3c2C)C1 (stereo not given) | 7.94 µM (active) | –
94 | COc1ccccc1C(=O)N1CCN(c2ccccn2)CC1 | 7.08 µM (active) | –
95 | CCCc1cc(=O)oc2cc(OCc3nn[nH]n3)ccc12 | 25.1 µM (active) | –
